An excerpt weighted towards active compounds, which were near 3.2% of everything screened.
ANO1 activ: TMEM16A chloride channel activators or potentiators, primary screen, cell-based, HTS | HEK293 TMEM16A/YFP-H148Q/I152L, iodide quench fluorescence; hits give low values | AID 623877, 2012 | Anoctamin-1 (Mus musculus), Q8BHY3 | 0.3% of 340,000 active | B-score at 10 µM;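 active means fluorescence-ratio B-score plate-corrected deviation score at least 3 library SD below zero, with starting fluorescence score within 5 deviations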;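 further: channel opened by trigger with iodide after compound preincubation; score built on the fluorescence ratio of max minus min over baseline; more negative score means more quench and so TMEM16A activation or potentiation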
Target sequence (Q8BHY3 whole entry, looked up): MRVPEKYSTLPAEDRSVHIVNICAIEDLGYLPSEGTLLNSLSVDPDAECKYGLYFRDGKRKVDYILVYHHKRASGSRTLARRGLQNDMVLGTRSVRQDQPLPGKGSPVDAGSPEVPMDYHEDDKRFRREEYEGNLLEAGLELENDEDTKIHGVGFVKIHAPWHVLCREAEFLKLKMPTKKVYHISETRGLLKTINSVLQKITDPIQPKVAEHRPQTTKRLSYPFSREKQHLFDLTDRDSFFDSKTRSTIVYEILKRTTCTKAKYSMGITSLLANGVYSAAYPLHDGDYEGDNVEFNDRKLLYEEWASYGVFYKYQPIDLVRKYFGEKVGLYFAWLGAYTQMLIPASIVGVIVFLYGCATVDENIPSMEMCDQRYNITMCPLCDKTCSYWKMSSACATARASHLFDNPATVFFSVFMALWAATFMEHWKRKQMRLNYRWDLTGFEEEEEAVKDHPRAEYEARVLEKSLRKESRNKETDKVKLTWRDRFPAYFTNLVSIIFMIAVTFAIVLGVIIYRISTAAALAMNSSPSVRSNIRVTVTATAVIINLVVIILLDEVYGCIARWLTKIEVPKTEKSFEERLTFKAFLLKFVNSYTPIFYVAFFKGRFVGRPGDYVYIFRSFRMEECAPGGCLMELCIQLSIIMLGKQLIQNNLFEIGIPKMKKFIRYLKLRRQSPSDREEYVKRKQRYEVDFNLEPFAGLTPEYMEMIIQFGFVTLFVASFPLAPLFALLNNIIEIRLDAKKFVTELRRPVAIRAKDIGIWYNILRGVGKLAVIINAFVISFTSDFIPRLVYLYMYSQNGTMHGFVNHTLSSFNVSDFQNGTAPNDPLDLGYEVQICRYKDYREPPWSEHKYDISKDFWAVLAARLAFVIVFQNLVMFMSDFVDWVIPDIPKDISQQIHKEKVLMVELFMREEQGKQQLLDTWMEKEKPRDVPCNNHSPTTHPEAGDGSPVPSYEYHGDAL
CHT block: inhibitors of human choline transporter CHT; CHT-expressing cells, membrane potential dye, choline response; hits give low values; B-score at 10 µM; 0.86% of 310,000 active;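 active means B-score over 3 SD under the library average, and starting fluorescence ratio not unusually high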;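 further: choline stimulus applied at its EC90 after an EC20 pre-addition; B-score computed on integrated fluorescence ratio after choline addition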
Rce1 inhib: yeast Rce1p protease inhibitors, primary screen, biochemical, fluorescence, cell-free homogeneous | yeast membranes, quenched prenylated peptide cleavage fluorescence | calls only | 0.27% of 290,000 active;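 active means fall in fluorescence gain of 50% or more versus controls, with final raw signal at or below 3038400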;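 further: plate controls were neutral control wells for no effect and wells lacking membranes for full effect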
Kir21 inh: inhibitors of mouse Kir2.1 inward-rectifier potassium channel | HEK293-Kir2.1, FluxOR thallium flux fluorescence; hits give low values | B-score at 10 µM | 0.85% of 310,000 active | AID 1672, 2009;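 active means fluorescence ratio B-score at or below minus 3 SD of library scores, with starting-brightness B-score within 2 SD, cut at about -4.2 in these data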;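 further: channel flux triggered by added potassium and thallium sulfate stimulus; B-score of peak minus minimum fluorescence over baseline after thallium stimulus; more negative B-score means stronger Kir2.1 block with less thallium influx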
CHT PAM: CHT positive allosteric modulators, primary screen, cell-based, membrane potential dye, choline EC20 | CHT-expressing cells; hits give high values; LV-AA mutant CHT in HEK293 cells | B-score at 10 µM | 0.49% of 310,000 active | AID 488977, 2010;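 active means initial fluorescence not abnormally high and integrated response B-score, plate-corrected, over 3 SD above library mean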
ANO1 block: TMEM16A chloride channel inhibitors, primary screen, cell-based, HTS; AID 588511, 2011; 1.2% of 310,000 active; Anoctamin-1 (Mus musculus), Q8BHY3; HEK293 TMEM16A/YFP iodide influx fluorescence, ionomycin; normalized B-score (activity score, 25-100; higher = stronger inhibition) at 10 µM;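 active means ratio plate-corrected score three or more library SD toward inhibition, starting fluorescence score within five deviations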;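 further: score derived from kinetic fluorescence span divided by baseline fluorescence per well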
TMEM16A reconf: TMEM16A chloride channel inhibitors, confirmation, cell-based, re-confirmation | shares compounds with ANO1 block | inhibition, % at 10 µM | HEK293 TMEM16A/YFP-H148Q, iodide quench fluorescence; ionomycin added to raise cell calcium | 39% of 2,300 active;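 active means mean duplicate percent inhibition, scaled so buffer wells are 0 and the reference blocker 100, over three buffer SD above buffer mean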
HEK293 Ca mobil: calcium mobilization in TMEM16A/YFP HEK293 cells, confirmation, counter-screen for TMEM16A inhibitor project | shares compounds with ANO1 block | Fluo4 calcium mobilization | calcium response (% of ionomycin), % at 10 µM | 2% of 2,300 active | AID 652231, 2013;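 active means duplicate-averaged calcium signal over 20% of the ionomycin maximum, relative to buffer baseline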;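 further: each well's signal is peak minus trough fluorescence divided by its pre-addition baseline; 0% = buffer wells and 100% = ionomycin wells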
YFP-HEK293 quench: iodide YFP quench changes in parental YFP-HEK293, counter-screen for TMEM16A inhibitor project, cell-based. shares compounds with ANO1 block. ionomycin. YFP ratio F(max-min)/F0 at 10 µM. 2,300 tested, under 10 active. AID 652233, 2013;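 active means yellow fluorescent protein signal ratio exceeding the buffer control mean by over 5 SD of those controls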;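 further: ratio is mean of duplicate wells from kinetic YFP trace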
ClC-1 rat inh: ClC-1 chloride channel inhibition, selectivity assay for TMEM16A inhibitor project, cell-based, voltage-dependent ClC-1. 2,300 tested, under 10 active. ratio percent, % at 10 µM. AID 652236, 2013. shares compounds with ANO1 block. CHO ClC-1-YFP, iodide influx fluorescence quench; iodide control reads 0, buffer control 100;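 active means duplicate-mean ratio percent above the mean of iodide-only control wells, which defines zero, plus 5 of their SD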;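 further: higher percent means stronger block of ClC-1 iodide influx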
An asterisk follows results filed as active; i = inactive; x = no result shown.

SMILES | ANO1 activ | CHT block | Rce1 inhib | Kir21 inh | CHT PAM | ANO1 block | TMEM16A reconf | HEK293 Ca mobil | YFP-HEK293 quench | ClC-1 rat inh
OCCN1CCN(c2nc(-c3ccccc3)c3cc(Br)ccc3n2)CC1 | i | i | i | -1.8 | i | i | x | x | x | x
COc1ccc(CC(=O)NNC(=O)COc2ccc(Cl)cc2C)cc1S(=O)(=O)N1CCOCC1 | i | x | x | x | x | x | x | x | x | x
COc1cc(S(=O)(=O)Nc2ccc3nc(C)sc3c2)ccc1NC(C)=O | i | x | x | x | x | x | x | x | x | x
COc1ccc(/C=N/Nc2nc(C(=O)O)cs2)cc1 | i | i | i | 2.5 | i | i | x | x | x | x
O=C1C2C(c3ccccc3)CC=CC2[C@H](c2ccc(C(F)(F)F)cc2)N1Cc1ccccc1 (some centres not stated) | i | i | i | -1.8 | i | 25* | i | i | -1.1 | -10
CN(C)S(=O)(=O)c1cccc(COC(=O)c2cccnc2Cl)c1 | i | i | i | -1.2 | i | 25* | i | i | -0.93 | -10
Cc1n[nH]c(C)c1Sc1ccccc1[N+](=O)[O-] | i | i | i | -0.48 | i | i | x | x | x | x
Cc1c(C(=O)Nc2ccc3c(c2)OCCO3)sc2nc(-c3ccccc3)cn12 | i | i | i | 0.31 | i | 25* | 16%* | i | -0.94 | -12
CN(C)S(=O)(=O)c1ccc(N2CCCC2)c(C(=O)Nc2nc3c(ccc4ccccc43)s2)c1 | i | i | i | 0.6 | i | i | i | i | -1.4 | -11
CC(OC(=O)c1cc(Br)ccc1O)C(=O)Nc1ccc(S(=O)(=O)N2CCCC2)cc1 (configuration not stated) | i | i | x | 1.2 | i | 100* | 62%* | i | -1 | -19
CCCc1cc(C(N)=O)c(NC(C)=O)s1 | i | i | i | 0.07 | i | 100* | i | i | -0.92 | -14
COc1cc(-c2nc3ccccn3c2N)ccc1O | i | i | i | -1.6 | i | i | x | x | x | x
CCCc1cc(=O)oc2c3c(cc(OCC(=O)NCCCn4ccnc4)c12)OC(C)(C)CC3 | i | i | i | -0.47 | i | i | x | x | x | x
O=C(COC(=O)C1C2CC3OC(=O)C1C3C2)Nc1ccc(Br)cc1 (configuration not stated) | i | i | i | 1.2 | i | i | x | x | x | x
CC1CCCN(CCCOc2ccc(Cl)cc2Br)C1 (configuration not stated) | i | i | i | -0.76 | i | i | x | x | x | x
COc1cc(F)ccc1S(=O)(=O)N1CCN(c2ccccc2)CC1 | i | i | i | -0.02 | i | i | x | x | x | x
Cn1c(CNS(=O)(=O)c2ccc(F)cc2)n[nH]c1=S | i | i | x | -0.63 | i | 100* | i | i | -1 | -10
CC(=O)N1CCOc2ccc(S(=O)(=O)NCC3CCC(C(=O)Nc4ccc(C)cn4)CC3)cc21 (configuration not stated) | i | i | i | -0.18 | i | i | x | x | x | x
NS(=O)(=O)c1ccc(NC(=O)CSc2nc3ccccc3nc2N2CCOCC2)cc1 | i | i | i | -1.6 | i | i | x | x | x | x
Cc1ccc(C)c(NC(=O)COC(=O)c2ccc3c(c2)OCCO3)c1 | i | x | x | x | x | x | x | x | x | x
CCOc1cc(S(=O)(=O)NCCc2ccc(OC)c(OC)c2)c(OCC)cc1-n1cnnn1 | i | i | i | -0.3 | i | 25* | i | i | -0.94 | -2
N#CC1(Nc2cccc(Br)c2)C(=O)Nc2ccccc21 (configuration not stated) | i | i | i | -1.1 | i | 100* | 64%* | i | -0.9 | -13
CCc1c(C(=O)Nc2nnc(C3CC3)s2)csc1C | i | i | i | 0.08 | i | 100* | i | i | -0.95 | -5
Cc1c(/C=N/NC(=O)c2ccccc2O)c2ccccn2c1C(=O)c1ccc(F)cc1 | i | i | i | 0.1 | i | 100* | 34%* | i | -0.92 | -14
COc1cccc(N2C(=O)c3ccncc3C2=O)c1 | i | i | i | -0.5 | i | i | x | x | x | x
SMILES | ANO1 activ | CHT block | Rce1 inhib | Kir21 inh | CHT PAM | ANO1 block | TMEM16A reconf | HEK293 Ca mobil | YFP-HEK293 quench | ClC-1 rat inh
CCOC(=O)c1ccccc1NC(=O)CSc1nnnn1C1CCCCC1 | i | i | i | -0.03 | i | 100* | i | i | -0.96 | -2
CCOc1ccc(N(Cc2cc3cc(C)ccc3[nH]c2=O)S(=O)(=O)c2ccccc2)cc1 | i | i | i | -0.09 | i | i | x | x | x | x
CCOC(=O)C1(CCCc2ccccc2)CCN(C(=O)CCc2cnn(C)c2)CC1 | i | i | i | -0.58 | i | i | x | x | x | x
CC(=O)c1coc2ccc(OCCN3CCCCC3)cc12 | i | i | i | 0.11 | i | i | x | x | x | x
CCOC(=O)N1CCN(CC(O)COc2ccccc2C(C)C)CC1 (configuration not stated) | i | i | i | 0.17 | i | i | x | x | x | x
Cc1ccc(NC(=O)c2ccc(CN3CCc4ccccc4C3)cc2)cc1 | i | i | i | 1.9 | i | 25* | i | i | -0.89 | 0
Fc1ccc(NC(=S)Nc2ccc(Cl)cc2Cl)cc1 | x | i | x | -1.1 | i | 100* | 20%* | i | -1.1 | -10

Assay outcomes deposited in PubChem BioAssay by several laboratories.
